TIM10 inh = growth inhibitors of isogenic TIM10 control yeast, primary screen, counter-screen for tim10-1 yeast inhibitor project, luminescence, uHTS; S. cerevisiae TIM10 strain growth, BacTiter-Glo luminescence, 24 h; inhibition, % at 10 µM; 1.4% of 330,000 active; AID 463195, 2010;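 active means inhibition of 40% or more at the single tested concentration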;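 further: wild-type TIM10 isogenic control strain grown at permissive 25 °C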
tim10-1 inh = growth inhibitors of tim10-1 mutant yeast, primary screen, luminescence, uHTS; S. cerevisiae tim10-1 ts strain growth, BacTiter-Glo, 24 h; inhibition, % at 20 µM; 2.2% of 330,000 active;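 active means inhibition of at least 40%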;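 further: mutant grown at 25 °C; 0% = DMSO wells with yeast and 100% = wells holding no yeast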
Yeast superoxide = reduction of superoxide in aged yeast, primary screen, HTS; S. cerevisiae aged cells, superoxide DHE fluorescence; active compounds read low; AID 2690, 2010; superoxide response (% of plate mean), % at 10 µM; 0.18% of 330,000 active;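 active means superoxide response under a set limit, about three screen SD below normal, cut at about 65% in these data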;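 further: yeast aged for seven days with compound at 30 °C before DHE staining; 100% = average MFI of all compound-treated wells on the plate with controls excluded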
NLRP3 yeast inh = NALP3 inflammasome inhibitors in reconstituted yeast, primary screen, luminescence, uHTS; AID 2825, 2010; Yeast reconstituted NLRP3/ASC/caspase-1, beta-gal luminescence, 24 h; inhibition, % at 10 µM; 0.39% of 330,000 active;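 active means inhibition of 50% or more; inactive means inhibition below 50%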;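 further: plate controls were induced DMSO wells for no effect and uninduced yeast grown without galactose for full effect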
tim23-1 inh = growth inhibitors of tim23-1 mutant yeast, primary screen, luminescence, uHTS | S. cerevisiae tim23-1 growth, BacTiter-Glo luminescence, 24 h | inhibition, % at 20 µM | 1.3% of 330,000 active;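 active means growth inhibition of the mutant yeast at or above 50%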;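 further: temperature-sensitive mutant grown at 25 °C; plate controls were DMSO-treated mutant yeast for no effect and medium wells lacking yeast for full effect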
tim10-1 confirm = growth inhibitors of tim10-1 mutant yeast, confirmation, single concentration, luminescence, S. cerevisiae | AID 463213, 2010 | inhibition, % at 20 µM | S. cerevisiae tim10-1 ts strain growth, BacTiter-Glo, 24 h | 56% of 7,400 active | shares compounds with tim10-1 inh;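 active means inhibition of yeast growth at or above a set limit in either of two repeat tests at 20 µM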;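 further: tim10-1 mutant grown at permissive 25 °C to find synthetic lethal compounds; 0% = DMSO yeast wells and 100% = medium wells without yeast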
Starred values were filed as active, the others as inactive. Only some compounds are listed: those with a hit (about 3.8% of all), similar ones and a draw of the others.

Screening CCOc1ccc(NC(=O)CSc2ncn[nH]2)cc1 returned TIM10 inh 2.4, tim10-1 inh -4.1, Yeast superoxide 131.0, NLRP3 yeast inh 1.9 and tim23-1 inh 9.9.
For CSc1ncccc1C(=O)Nc1nc(C(C)(C)C)cs1 the results were TIM10 inh 18.3, tim10-1 inh 10.8, Yeast superoxide 98.0, NLRP3 yeast inh 39.3 and tim23-1 inh 43.6.
Cc1cccc2c(=O)c(-c3ccc4c(c3)OCO4)c(NC(=O)c3ccco3)oc12 was read as TIM10 inh 27.5, tim10-1 inh 42.2*, Yeast superoxide 103.9, NLRP3 yeast inh 3.8, tim23-1 inh 46.7 and tim10-1 confirm 7.7.
`CCOC(=O)c1oc2nc(CC(C)C)c3c(c2c1N)CCC3` gave TIM10 inh 37.7, tim10-1 inh 40.4*, Yeast superoxide 103.3, NLRP3 yeast inh -6.7, tim23-1 inh 45.6 and tim10-1 confirm 18.0.
`CCOc1ccc(N2C(=O)/C(=C\c3ccccc3OC)S(=O)(=O)C2c2cccc([N+](=O)[O-])c2)cc1` (configuration not stated) gave TIM10 inh 16.1, tim10-1 inh 45.0*, Yeast superoxide 112.2, NLRP3 yeast inh 11.7, tim23-1 inh 33.9 and tim10-1 confirm 41.4*.
Brc1ccc(-c2nnc(-c3cccnc3)c3conc23)cc1 was read as TIM10 inh 18.3, tim10-1 inh 50.7*, Yeast superoxide 123.8, NLRP3 yeast inh 30.9, tim23-1 inh 43.6 and tim10-1 confirm 14.7.
COc1cccc(CNC(=O)Cc2ccc(-n3c(=O)[nH]c4ccccc4c3=O)cc2)c1 was read as TIM10 inh 9.3, tim10-1 inh 10.3, Yeast superoxide 104.0, NLRP3 yeast inh 7.6 and tim23-1 inh 3.9.
`CC(=O)Nc1ccccc1-c1ccc(C)o1` gave TIM10 inh 5.0, tim10-1 inh -1.4, Yeast superoxide 109.1, NLRP3 yeast inh -0.5 and tim23-1 inh 1.1.
Screening COc1ccccc1C(=O)Nc1ccc2ccccc2c1 returned TIM10 inh 20.3, tim10-1 inh 22.7, Yeast superoxide 99.2, NLRP3 yeast inh 24.7 and tim23-1 inh 33.4.
Screening COc1ccc2c(c1OC)C(=O)N1N=C(c3ccc(Cl)cc3)CC21 (configuration not stated) returned TIM10 inh 31.0, tim10-1 inh 46.4*, Yeast superoxide 84.7, NLRP3 yeast inh 33.8, tim23-1 inh 38.8 and tim10-1 confirm 33.0*.
Fc1ccc(-c2ccnc3nc(N4CCN(c5ccccc5)CC4)nn23)cc1 was read as TIM10 inh 23.4, tim10-1 inh 32.6, Yeast superoxide 109.5, NLRP3 yeast inh 3.6 and tim23-1 inh 41.5.
For CCCCn1c(N)c(N(CC(C)C)C(=O)CCNC(=O)c2ccc([N+](=O)[O-])cc2)c(=O)[nH]c1=O the results were TIM10 inh -0.6, tim10-1 inh -4.8, NLRP3 yeast inh 18.6 and tim23-1 inh 5.1.
`CC(C)Nc1ncnc2c1cnn2Cc1ccc(Cl)cc1` gave TIM10 inh 16.4, tim10-1 inh 43.4*, Yeast superoxide 94.1, NLRP3 yeast inh 12.0, tim23-1 inh 23.1 and tim10-1 confirm 15.8.
`CCC(=O)Nc1nc(-c2ccc3c(c2)OCCO3)cs1` gave TIM10 inh -8.7, tim10-1 inh 20.0, Yeast superoxide 96.4, NLRP3 yeast inh 37.2 and tim23-1 inh 29.6.
For N#CCCN1CCN(C(=S)c2ccc(-c3ccc(Cl)cc3)o2)CC1 the results were TIM10 inh 20.0, tim10-1 inh 44.7*, Yeast superoxide 101.9, NLRP3 yeast inh 5.9, tim23-1 inh 32.2 and tim10-1 confirm 22.0.
COc1cccc(OC)c1C(=O)Nc1cccc(C(C)=O)c1 was read as TIM10 inh -6.5, tim10-1 inh 15.8, Yeast superoxide 182.8, NLRP3 yeast inh 9.4 and tim23-1 inh 1.9.
`CCOC(=O)CSc1nnc(CNc2ccccc2Cl)n1-c1ccccc1` gave TIM10 inh 2.8, tim10-1 inh 45.2*, Yeast superoxide 129.4, NLRP3 yeast inh -20.5, tim23-1 inh 23.8 and tim10-1 confirm 19.8.
COc1ccc(OC)c(NC(=S)NCCSc2ccc(C)cc2)c1 was read as TIM10 inh 32.8, tim10-1 inh 44.2*, Yeast superoxide 91.4, NLRP3 yeast inh 28.5, tim23-1 inh 42.2 and tim10-1 confirm 13.6.
Cc1ccc(/C=c2/sc3nnc(-c4ccccc4Cl)n3c2=O)o1 was read as TIM10 inh 32.9, tim10-1 inh 45.1*, Yeast superoxide 95.9, NLRP3 yeast inh 12.2, tim23-1 inh 42.4 and tim10-1 confirm 38.0*.
`COCCN1Cc2cccc(C(=O)Nc3cccc(C)c3C)c2C1=O` gave TIM10 inh 8.3, tim10-1 inh 36.3, Yeast superoxide 103.6, NLRP3 yeast inh 3.4 and tim23-1 inh 25.4.
CN(CCCC(=O)Nc1ccccc1)S(=O)(=O)c1ccc(Cl)cc1 was read as TIM10 inh -31.2, tim10-1 inh -28.7, Yeast superoxide 95.2, NLRP3 yeast inh 28.0 and tim23-1 inh -18.3.
`O=c1oc2ccccc2cc1-c1nc(-c2ccccc2)no1` gave TIM10 inh 5.7, tim10-1 inh -1.3, Yeast superoxide 106.3, NLRP3 yeast inh 49.4 and tim23-1 inh -8.1.
`CC(C(=O)O/N=C(\N)c1cccnc1)c1ccc([N+](=O)[O-])cc1` (configuration not stated) gave TIM10 inh 7.9, tim10-1 inh -6.8, Yeast superoxide 76.6, NLRP3 yeast inh 8.1 and tim23-1 inh 7.3.
Screening Cc1ccc(C(C)NC(=S)NC2CCCCC2)c(C)c1 (configuration not stated) returned TIM10 inh 17.6, tim10-1 inh 41.2*, Yeast superoxide 94.6, NLRP3 yeast inh 21.7, tim23-1 inh 17.3 and tim10-1 confirm 7.9.
Screening COc1cc(NC(=O)c2cc(-c3ccccc3Cl)on2)cc(OC)c1OC returned TIM10 inh 12.7, tim10-1 inh 45.1*, Yeast superoxide 106.5, NLRP3 yeast inh 39.4, tim23-1 inh 40.3 and tim10-1 confirm 22.6.
`Cc1ccc(S(=O)(=O)NCC(C)NC(=O)CN2CCOCC2)cc1` (configuration not stated) gave TIM10 inh -1.3, tim10-1 inh 3.2, Yeast superoxide 100.1, NLRP3 yeast inh 16.8 and tim23-1 inh 7.5.
Cc1ccc2sc(NC(=O)C3CC3)nc2c1C was read as TIM10 inh 30.8, tim10-1 inh 46.0*, Yeast superoxide 111.4, NLRP3 yeast inh 26.9, tim23-1 inh 41.7 and tim10-1 confirm 3.4.
Cc1nc2cc(Cl)ccc2n1-c1ccccc1 was read as TIM10 inh -3.9, tim10-1 inh 47.3*, Yeast superoxide 93.9, NLRP3 yeast inh 13.0, tim23-1 inh 24.0 and tim10-1 confirm 18.5.
